# PubChem BioAssay (NCATS)
# Results filed as inconclusive are left out. A number with no mark means an inactive call. Calls of active or inactive are those of the source. Calls come from the whole dose curve; as a rule, active = well fitted cell-killing curve with a large enough effect; inconclusive = small, poorly fitted or top-dose-only effect, or effect the other way; inactive = no such curve, though single readings can be large or run the other way.
# Assay: Cell Viability - LYMP2-004 (AID 966); note: nearly all actives have a fitted effect of over 65% in size;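 for activity change, negative = cytotoxicity: plate controls were DMSO only for no effect and tetraoctylammonium bromide control for full effect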
# Conditions: LYMP2-004 lymphoblastoid cell viability, qHTS; series mostly up to 92.2 µM; activity change, negative = cytotoxicity: at the top concentration
# Excerpt: NIH Chemical Genomics Center [NCGC]
# NIH Molecular Libraries Screening Centers Network [MLSCN]
# National Institutes of Environmental Health Sciences [NIEHS]
# National Toxicology Program [NTP]
# We have developed a 1536-well cell-based assay for quantitative high throughput screening (qHTS) against a number of cell lines to determine in vitro cytotoxicity of small molecules. This particular assay uses a human lymphoblastoid cell line (LYMP2-004) purchased from Coriell Institute for Medical Research.
# NCGC Assay Protocol Summary:
# The CellTiter-Glo luminescent cell viability assay (Promega) is a homogeneous method to measure the number of viable cells in culture. The end point readout of this assay is based on quantitation of intracellular ATP, an indicator of metabolic activity, using the luciferase reaction. Luciferase catalyzes the oxidation of beetle Luciferin to oxyluciferin and light in the presence of ATP. The luminescent signal is proportional to amount of ATP present.
# Using the CellTiter-Glo luminescent cell viability assay, the amount of cellular ATP was measured in the lymphoblastoid cell line with complete culture medium following compound treatment for 24 hours. The assay was performed in opaque white Kalypsys 1536-well plates. In the screen, tetraoctylammonium bromide was used as positive control. Library compounds were measured for their ability to cause acute toxicity in the cell line, as reflected by a decrease in intracellular ATP levels, in a concentration-dependent manner. […] AC50 values were determined from concentration-response data modeled with the standard Hill equation.
# qHTS protocol for CellTiter Glo lymphoblastoid cellular assay
# [Step] [Parameter] [Value] [Description]
# 1. Reagent; 5 uL; 2500 lymphoblastoid cells/well
# 2. Time; 5 hr; 37 C incubation
# 4. Controls; 23 nL; Tetraoctylammonium bromide 6.4pM to 92 uM
# 5. Time; 24 hr; 37 C incubation
# 6. Reagent; 5 uL; CellTiter Glo reagent
# 7. Time; 30 min; Room Temperature
# 8. Detection; Luminescence; Viewlux plate reader
# Keywords: cell viability, cytotoxicity, lymphoblastoid cell line, luminescence, NTPHTS, NTPHTS_NCGC, NIEHS, DSSTox, MLSMR, MLSCN, NIH Roadmap, qHTS, NCGC
# Potency is the fitted concentration of half-maximal effect.
Structure (SMILES),"activity change, negative = cytotoxicity [%]",Potency
Cc1ccc(N)cc1[N+](=O)[O-],3.84,–
CN(C)c1ccc(Cc2ccc(N(C)C)cc2)cc1,9.46,–
CC(=O)CC(=O)Nc1ccccc1,4.34,–
O=C=Nc1ccc(Cl)c(Cl)c1,-26.4,–
C=CC(C)(O)CCCC(C)CCCC(C)CCCC(C)C (stereo not given),6.95,–
Oc1cc2c(cc1O)[C@H]1c3ccc(O)c(O)c3OC[C@@]1(O)C2,–,31.6 µM (active)
CCCCCCc1ccc(-c2ccc(C#N)cc2)cc1,-9.7,–
Nc1ccc2c(c1)C(=O)c1ccccc1C2=O,-11.5,–
CCCCCCCCOc1ccc(C(=O)O)cc1,6.97,–
COc1ccc(C)cc1N,-18.2,–
OCC(CO)(CBr)CBr,-2.04,–
COc1ccc(C(=O)Nc2ccccc2)cc1[N+](=O)[O-],-9.32,–
Cc1ccc2ccc3cccc4ccc1c2c34,7.41,–
OC1CCCCC1,3.42,–
CC(C)S,1.18,–
O=C1c2ccccc2C(=O)C1(O)O,–,50.1 µM (active)
c1ccc(Nc2cccc3ccccc23)cc1,5.21,–
CCc1ccc(C(c2ccc(CC)cc2)C(Cl)Cl)cc1,-13.7,–
O=[N+]([O-])c1cccc(I)c1,11.4,–
CC1=C(/C=C/C(C)=C/C=C/C(C)=C/C=O)C(C)(C)CCC1,–,39.8 µM (active)

Structure (SMILES),"activity change, negative = cytotoxicity [%]",Potency
CCNC(=S)NCC,4.05,–
O=C(O)c1ccc([N+](=O)[O-])cc1,-8.34,–
Brc1cc(Br)c(Oc2cc(Br)c(Br)cc2Br)cc1Br,8.76,–
NC(=O)Nc1nc2ccccc2[nH]1,-5.54,–
O=C(OCc1ccccc1)c1ccccc1O,-12.5,–
Cc1ccc(C(=O)O)cc1[N+](=O)[O-],9.23,–
CCCCNCC,-3.73,–
C[Si](C)(C)Cl,-19.3,–
N=C1C=CC(=C(c2ccc(N)cc2)c2ccc(N)cc2)C=C1,–,12.6 µM (active)
Cc1ccccc1OCC1CO1 (stereo not given),-5.43,–
Cc1cccnc1,22.4,–
C=CC1CO1 (stereo not given),-14.6,–
O=C(O)/C=C/c1ccc(/C=C/C(=O)O)cc1,12.1,–
Oc1ccc2c(c1)OCO2,14.6,–
C/C(Cl)=C/CCl,-4.15,–
NC(=O)c1ccc([N+](=O)[O-])cc1,-3.6,–
CC(C)COC(=O)COc1cc(Cl)c(Cl)cc1Cl,19.7,–
c1ccc2ncccc2c1,-5.39,–
Brc1cc(Oc2cc(Br)c(Br)c(Br)c2Br)c(Br)c(Br)c1Br,2.1,–
COc1cc(-c2ccc(N=C=O)c(OC)c2)ccc1N=C=O,14.5,–
